From PubChem BioAssay (EPA / NIEHS)
Active and inactive are the calls of the source. How the source made its calls: active means hit-call score of the fitted dose curve at least 0.9, where 1 is the maximum; inactive means score below 0.9.

Test: ATG_AP_2_CIS: Attagene CIS-FACTORIAL HepG2 Assay for human Activator Protein 2 (AP-2) (AID 2282932)
Details: HepG2 AP-2 cis-reporter, Attagene transcription factor profiling; actives raise or lower the signal
Summary of the method: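 Step one: transient transfection of HepG2 with reporter transcription units. Step two: 24 h chemical exposure. Step three: RNA extraction, RT-PCR, labelled fragment analysis by capillary electrophoresis; DMSO serves as baseline.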

SMILES	outcome
O=C1C(Cl)=C(Cl)C(=O)C(Cl)=C1Cl	inactive
N#CCCCCC#N	inactive
CC1CCC(=O)O1 (stereo not given)	inactive
COc1cc(OC)c(OC)cc1C=O	inactive
CC(C)c1ccc(O)cc1	inactive
C[N+](C)(C)CC(=O)[O-]	inactive
CC(C)(c1cc(Cl)c(O)c(Cl)c1)c1cc(Cl)c(O)c(Cl)c1	inactive
O=C(NCNC(=O)NC1C(=O)NC(=O)N1CO)NC1C(=O)NC(=O)N1CO (stereo not given)	inactive
[N-]=[N+]=CC(=O)OC[C@H](N)C(=O)O	inactive
COCC(=O)N(c1c(C)cccc1C)N1CCOC1=O	inactive
CC(C)CCCCCCCOP(=O)(Oc1ccccc1)Oc1ccccc1	inactive
CCC1CCC(=O)O1 (stereo not given)	inactive
C=COCCCl	inactive
C=CCN(CC=C)C(=O)C(Cl)Cl	inactive
CC[N+](=O)[O-]	inactive
CC(Cc1ccc(C(C)(C)C)cc1)CN1C[C@@H](C)O[C@@H](C)C1 (stereo not given in full)	inactive
[Cl-].[Cl-].[Cl-].[Yb+3]	inactive
CCOC(=O)N(C)N=O	inactive
O=CNC(N1CCN(C(NC=O)C(Cl)(Cl)Cl)CC1)C(Cl)(Cl)Cl (stereo not given)	inactive
CCC[N+](=O)[O-]	inactive

SMILES	outcome
CC(C)(O)C#N	inactive
CC(C)C#N	inactive
S=c1[nH]c2ccccc2[nH]1	inactive
CCCCCc1cc(O)cc(O)c1	inactive
c1ccc(Nc2ccc3ccccc3c2)cc1	inactive
CSc1nc(N=[N+]=[N-])nc(NC(C)C)n1	inactive
CC=Cc1ccc2c(c1)OCO2	inactive
Cc1ccc(OP(=O)(Oc2ccc(C)cc2)Oc2ccc(C)cc2)cc1 (tested in a mixture with another compound)	inactive
ClC1=C(Cl)[C@]2(Cl)[C@@H]3[C@@H](Cl)[C@H](Cl)C[C@@H]3[C@@]1(Cl)C2(Cl)Cl	inactive
O=S(=O)(c1ccccc1)c1ccccc1	inactive
CCC(C)c1cc(C(C)(C)C)cc(-n2nc3ccccc3n2)c1O (stereo not given)	inactive
CC1(C)C(=O)NC(=O)NC1=O	inactive
CC(=O)/C=C/c1ccccc1	inactive
c1ccc(P(c2ccccc2)c2ccccc2)cc1	inactive
CCOC(=O)COc1ccc(Cl)cc1Cl	inactive
CCN(CC)C(=S)S	inactive
N#Cc1cccc(C#N)c1	inactive
O=C1Nc2ccc(Cl)cc2C(c2ccccc2)=NC1O (stereo not given)	inactive
N#CC(c1ccccc1)c1ccccc1	inactive
C[N+](C)=CCl	inactive
